# Test results published in PubChem BioAssay (Tox21).
# Results filed as inconclusive are left out. A call without a number means that no potency is given here. A number with no mark means an inactive call. Activity calls are given as the source filed them. Calls come from the whole dose curve; as a rule, active = well fitted inhibition curve with a large enough effect in the signal ratio in the repeat runs (not every such curve was filed as active); inconclusive = weak or mixed curves; inactive = flat fitted curve, though single readings scatter; the % refers to the signal ratio.
# Biological target: Progesterone receptor (Homo sapiens) (UniProt P06401)
# Sequence (P06401 whole entry, looked up): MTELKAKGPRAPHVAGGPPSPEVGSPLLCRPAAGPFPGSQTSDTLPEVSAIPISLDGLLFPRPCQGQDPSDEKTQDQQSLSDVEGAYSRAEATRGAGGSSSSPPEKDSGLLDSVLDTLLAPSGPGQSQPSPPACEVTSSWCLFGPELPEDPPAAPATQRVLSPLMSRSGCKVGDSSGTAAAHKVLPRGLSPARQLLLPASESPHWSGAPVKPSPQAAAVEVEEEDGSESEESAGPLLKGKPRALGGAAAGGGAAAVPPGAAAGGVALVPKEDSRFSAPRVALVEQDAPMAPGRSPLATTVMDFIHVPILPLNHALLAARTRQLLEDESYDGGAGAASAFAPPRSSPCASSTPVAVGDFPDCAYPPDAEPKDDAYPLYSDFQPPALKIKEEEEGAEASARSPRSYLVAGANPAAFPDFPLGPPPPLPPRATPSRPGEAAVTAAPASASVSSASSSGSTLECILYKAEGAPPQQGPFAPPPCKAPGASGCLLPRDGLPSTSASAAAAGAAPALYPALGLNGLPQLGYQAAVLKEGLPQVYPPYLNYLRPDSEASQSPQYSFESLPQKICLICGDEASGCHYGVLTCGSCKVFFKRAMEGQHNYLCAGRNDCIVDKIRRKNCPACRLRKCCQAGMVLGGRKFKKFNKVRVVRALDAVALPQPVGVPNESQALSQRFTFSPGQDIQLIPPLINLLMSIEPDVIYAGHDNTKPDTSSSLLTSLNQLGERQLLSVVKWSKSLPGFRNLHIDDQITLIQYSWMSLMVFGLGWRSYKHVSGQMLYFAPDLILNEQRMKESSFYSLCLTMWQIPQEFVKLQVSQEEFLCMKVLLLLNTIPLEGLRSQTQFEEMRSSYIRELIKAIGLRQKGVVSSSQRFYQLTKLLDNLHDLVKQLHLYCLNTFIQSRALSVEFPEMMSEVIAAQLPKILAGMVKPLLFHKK
# Test: qHTS assay to identify small molecule antagonists of the progesterone receptor (PR) signaling pathway (AID 1346795)
# Details: PR-UAS-bla HEK293T, beta-lactamase FRET ratio, 16 h; series mostly up to 92.4 µM
# From the text: National Center for Advancing Translational Sciences [NCATS]
# NIH Chemical Genomics Center [NCGC]
# U.S. Environmental Protection Agency [EPA]
# National Institutes of Environmental Health Sciences [NIEHS]
# National Toxicology Program [NTP]
# U.S. Food and Drug Administration [FDA]
# Progesterone receptor (PR), a nuclear hormone receptor, plays an important role in development, metabolic homeostasis and reproduction. […] Endocrine disrupting chemicals (EDCs) and their interactions with steroid hormone receptors like PR causes disruption of normal endocrine function. To identify the compounds that inhibit PR signaling, a PR-UAS-bla GripTite cell line i.e. PR-UAS-bla HEK293T (Invitrogen, Carlsbad, CA, USA) containing a beta-lactamase reporter gene under the control of an Upstream Activator Sequence (UAS) was used to screen Tox21 10K compound library.
# Tox21 Assay Protocol Summary:
# PR-UAS-bla HEK293T cells were dispensed at 3,000 cells/4 uL of assay medium containing 2% charcoal stripped FBS per well into black wall/clear-bottom 1536-well plates using a Multidrop Combi (ThermoFisher Scientific, Waltham, MA) dispenser. After the assay plates were incubated at a 37C and 5% CO2 for 6 hr, 23 nL of compounds dissolved in DMSO, positive controls or DMSO only was transferred to the assay plate by a Pintool station (Kalypsys, San Diego, CA), followed by addition of 1 uL (1nM as final concentration) of Promegestone (R5020) in assay medium using a BioRAPTR FRD (Flying Reagent Dispenser, Aurora Discovery, San Diego, CA). The plates were incubated at 37C and 5% CO2 for 16 hr. Then 1 uL of LiveBLAzer B/G FRET substrate was added using a FRD. After the plates were incubated at room temperature for 2 hours, fluorescence intensity was measured by an Envision plate reader (PerkinElmer, Shelton, CT).
# Potency is the fitted concentration of half-maximal effect.
SMILES,Potency,"activity change, negative = inhibition"
Cc1cccc2nccnc12,inactive,–
C[Si](C)(C)C,inactive,–
CC(=O)c1sc(C)nc1C,inactive,–
CC(C)OC(=O)CCCCC(=O)OC(C)C,inactive,–
CCOC(=O)c1ncn2c1CN(C)C(=O)c1cc(F)ccc1-2,inactive,–
CC(=O)c1ccc2c(c1)Cc1ccccc1-2,12.2 µM (active),–
CC1=CCC(C(C)C)=CC1,inactive,–
CCCCNc1ccc(C(=O)OCCN(C)C)cc1,inactive,–
CC1(C)S[C@@H]2[C@H](N=CN3CCCCCC3)C(=O)N2[C@H]1C(=O)O,inactive,–
CC(C)(C)c1n[nH]c(=S)n(N)c1=O,inactive,–
CC(C)(C)OC(=O)c1ccc(O)cc1,54.5 µM (active),–
OCCC(F)(F)C(F)(F)C(F)(F)C(F)(F)C(F)(F)C(F)(F)C(F)(F)C(F)(F)F,inactive,–
CC(=O)/C=C/C1C(C)=CCC(C)C1(C)C (stereo not given),inactive,–
CC(CC=O)CCCC(C)(C)O (stereo not given),inactive,–
CCCCOC(=O)c1ccccc1,inactive,–
O=S(=O)(O)c1cc(O)c2ccc(Nc3ccccc3)cc2c1,inactive,–
COC(=O)c1ccccc1C(=O)c1ccc(OCCN2CCCCC2)cc1,inactive,–
CCc1ccc(C=O)cc1,inactive,–
CC(=O)Nc1ccc(S(=O)(=O)Cl)cc1,inactive,–
O=C(O)C(=O)Cc1ccccc1,inactive,–

SMILES,Potency,"activity change, negative = inhibition"
CCN(CC)CC(=O)Nc1c(C)cccc1C,inactive,–
C=C(C)C(=O)OCc1ccccc1,inactive,–
O=C1c2ccccc2C(=O)c2cc(S(=O)(=O)O)ccc21,inactive,–
COc1cc2c(cc1OC)[C@@H]1CC(=O)[C@@H](CC(C)C)CN1CC2,inactive,–
CC(C)C(=O)OCc1cccc(OC(=O)[C@@H]2N3C(=O)[C@@H](NC(=O)Cc4ccccc4)[C@H]3SC2(C)C)c1,inactive,–
COP(=O)(OC)OC(c1ccc(Cl)cc1)P(=O)(OC)OC (stereo not given),inactive,–
C=C(C)C(=O)OCCOP(=O)(O)OCCOC(=O)C(=C)C,inactive,–
CCC(C)(CCC(C)C)C(=O)O (stereo not given),inactive,–
Cc1c(I)c(=O)n(-c2ccccc2)n1C,inactive,–
CCO[Si](CCCS)(OCC)OCC,inactive,–
C=C(C)C1CCC(C)(O)CC1 (stereo not given),inactive,–
C=C(C)C(=O)OCCN(CC)CC,inactive,–
CCCOC(=O)C(C)O (stereo not given),inactive,–
CC(C)C[C@H](NC(=O)CNC(=O)[C@H](Cc1ccc(O)cc1)NC(=O)[C@H](CO)NC(=O)[C@H](Cc1c[nH]c2ccccc12)NC(=O)[C@H](Cc1cnc[nH]1)NC(=O)[C@@H]1CCC(=O)N1)C(=O)N[C@@H](CCCN=C(N)N)C(=O)N1CCC[C@H]1C(=O)NCC(N)=O (stereo in doubt),inactive,–
CC(C)N(c1ccccc1)C(C)C,inactive,–
CCCOC(OCCC)OCCC,inactive,–
C=COCCOCCOCCOC=C,inactive,–
C[C@@H](Oc1ccc(CNC(=O)c2cccnc2Oc2ccc3c(c2)OCO3)c(F)c1)C(=O)O,inactive,–
CCNC(=O)C1CC(C)CCC1C(C)C (stereo not given),inactive,–
Oc1cn2c(n1)Nc1ccc(Cl)c(Cl)c1C2,–,2.35% [at 18.9 µM]
